This is part of a sample that, as a whole, favours compounds with a hit. Of some 83,000 tested, about 20% had one in any assay.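 Cells were grown in 96-well plates and exposed to the test compound at a single concentration for 48 hours; results are reported as percent growth, with values below 10 considered active.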 Unmarked numbers belong to inactive results. Calls of active or inactive are those of the source.

The text below walks through data of PubChem BioAssay (NCI).

Holding throughout (assay): NCI-60 one-dose screen, 48 h (100 = growth as untreated, 0 = no growth, -100 = all killed)
What all share (conditions): 10 µM unless noted

For assay [1], the system named is HCT-15 colon.
The subject of assay [2] is HT29 colon.
Assay [3] relates to SNB-75 CNS.
In assay [4] the test system is SNB-19 CNS.
Assay [5] has as its system U251 CNS.
The subject of assay [6] is PC-3 prostate.
Assay [7] deals with SK-MEL-5 melanoma.
For assay [8], the system named is UACC-62 melanoma.
The subject of assay [9] is LOX IMVI melanoma.
The test system of assay [10] is SK-MEL-28 melanoma.

On to `CS(=O)(=O)c1ncc(-c2ccccc2)cn1`, for which the growth in assay [1] was 89.1%; in assay [2], 105%; in [3], 110%; in assay [4], 98.1%; in assay [5] it was 99.3%; in assay [6] it was 100%. Besides, the growth in assay [7] is 93%; in assay [8], 89%; in [9], 84.6%; in assay [10], 98%.
Regarding `O=C(NNc1nc2cc(F)ccc2n2c(CN3CC4CNCC4C3)ccc12)c1cnccn1` (stereo not given), the growth was 18.1% in [1]; 29.2% in [2]; 54.3% in [3]; 33.5% in assay [4]; 27.2% in [5]; 27.2% in [6]. Further, the growth was 11.2% in [7], 1.75% (active) in assay [8], 7.74% (active) in assay [9] and 31.5% in assay [10].
`CC(C)(C)c1ccc(C(=O)Nc2nc3ccc(O)cc3s2)cc1`: the growth in [1] is -5.95% (active); in assay [2], 2.02% (active); in [3] it was 96.2%; in assay [4], 63.5%; in assay [5], 59.1%; in assay [6], 50.1%. For the same molecule, the growth in [7] was 37.5%; in [8] it was 45.1%; in assay [9], 10.4%; in [10], 47.1%.
For the molecule `COc1ccccc1-n1cc(C#N)c(N)c1C(=O)c1ccc(Br)cc1`, the growth in assay [1] is 35.1%; in assay [2] it was 44.6%; in [3] it was 74.5%; in [4], 71.1%; in assay [5], 66.8%; in assay [6] it was 63.4%. For the same molecule, the growth in [7] is 77.4%; in assay [8] it was 45.2%; in assay [9], 66.2%; in [10] it was 69%.
Consider `C[C@H](CCC(=O)NCc1ccc(C(=O)Nc2ccccc2N)cc1)[C@H]1CC[C@H]2[C@@H]3[C@@H](O)C[C@@H]4C[C@H](O)CC[C@]4(C)[C@H]3CC[C@]12C`, for which the growth in assay [1] was 88.3%; in [2], 48.1%; in assay [3], 91.5%; in [4], 73.1%; in [5] it was 64.3%; in [6], 42.4%. The growth in [7] was 63.3%; in [8] it was 36.7%; in [9] it was 59.6%; in [10], 63.6%.
Consider `Cc1ccc(-c2cc3nc(C(Cl)Cl)nc(-c4cccs4)n3n2)cc1`, for which the growth was 61.7% in assay [1]; 39.2% in assay [2]; 110% in assay [3]; 63.8% in assay [4]; 39.4% in assay [5]; 66.5% in assay [6]. In addition, the growth in assay [7] is 96.8%; in assay [8] it was 78.9%; in assay [9] it was 96.2%; in assay [10], 87.4%.
As for `Nc1nc(-c2cccc([N+](=O)[O-])c2)c(N=Nc2ccc([N+](=O)[O-])cc2Cl)s1`, the growth is 3.38% (active) in [1]; 10.7% in [2]; -1.14% (active) in [3]; 17% in assay [4]; 10.3% in [5]; 5.14% (active) in assay [6]. Also, the growth was -76.6% (active) in [7], 1.4% (active) in assay [8], 14.1% in [9] and 22.8% in [10].
Consider `O=S(=O)(NC1c2ccccc2C[C@H]1O)c1ccc(Cl)cc1Cl` (stereo not given in full), for which the growth in [1] is 94.6%; in assay [2], 109%; in assay [3], 86.4%; in assay [4] it was 96.3%; in [5] it was 98.7%; in assay [6], 84.1%. For the same molecule, the growth in assay [7] was 99.4%; in [8], 74.9%; in assay [9] it was 93.3%; in [10] it was 102%.
In the case of `N#Cc1cnc2ccc(-c3cnc4[nH]ncc4c3)cc2c1N1CCc2cc(F)c(Cl)cc21`, the growth in assay [1] is 3.32% (active); in assay [2], 2.58% (active); in assay [3], -9.27% (active); in [4], 14.2%; in assay [5] it was 20.5%; in assay [6] it was 6.58% (active). The growth was -37.2% (active) in assay [7], -18.5% (active) in [8], -9.51% (active) in assay [9] and 31.3% in [10].
With `CCOC(=O)c1c(Nc2ccccc2)nn2c(-c3cccs3)ccnc12`, the growth in assay [1] was 53.8%; in assay [2] it was 80.3%; in [3], 88.8%; in [4] it was 98.2%; in assay [5], 88.6%; in assay [6] it was 81%. In addition, the growth was 70.9% in assay [7], 84.6% in [8], 73.7% in assay [9] and 90.7% in assay [10].
Take `Cc1ccc(-c2cc3nc(C(Cl)Cl)nc(C)n3n2)cc1`: the growth in assay [1] is 109%; in assay [2] it was 104%; in assay [3], 129%; in assay [4] it was 104%; in assay [5], 108%; in assay [6], 98.1%. Moreover, the growth in [7] is 98.2%; in assay [8], 99.6%; in assay [9], 96.8%; in [10] it was 105%.
On to `Cc1ccc(-c2nnc(SCc3ccc(O)c4ncccc34)o2)cc1`, for which the growth is 10.8% in assay [1]; 79% in assay [2]; 0.0889% (active) in assay [3]; 11.1% in assay [4]; 7.11% (active) in [5]; 12.2% in assay [6]. The growth in [7] was 2.42% (active); in assay [8], 2.61% (active); in assay [9], 4.71% (active); in [10] it was 22.8%.
As for `COc1cc2oc(-c3cccc(N)c3)cc(=O)c2c(OC)c1OC`, the growth in assay [1] is 101%; in assay [2], 109%; in assay [3] it was 97.8%; in assay [4], 97.8%; in [5] it was 103%; in [6] it was 98.7%. The growth was 98.8% in [7], 93.5% in assay [8], 111% in [9] and 108% in assay [10].
Turning to `Cc1nn(-c2ccccc2)c2ncnc(N/N=C/c3cccc(O)c3)c12`, the growth in assay [1] was 22.8%; in assay [2], 81%; in assay [3] it was 33.2%; in assay [4] it was 49%; in [5], 40.8%; in assay [6] it was 42.6%. Also, the growth in assay [7] was 30.5%; in [8], 32.7%; in assay [9] it was 29%; in [10], 54.2%.
`CCCCCCCn1cc2c(NCCc3ccccc3)ncnc2n1`: the growth in assay [1] is 95.6%; in assay [2], 118%; in [3] it was 90.6%; in assay [4], 90.4%; in [5], 96.1%; in [6], 92.8%. Further, the growth in assay [7] was 99.6%; in [8] it was 74.2%; in assay [9] it was 117%; in assay [10], 101%.
In the case of `CCCCCc1ccc(S(=O)(=O)Nc2cccc(-c3csc(NCCN4CCN(C)CC4)n3)c2)cc1`, the growth in assay [1] was -13.2% (active); in assay [2], 19.3%; in assay [3], 92.8%; in [4] it was 79.9%; in [5] it was 45.7%; in assay [6], 65.7%. In addition, the growth in assay [7] is -31.1% (active); in assay [8] it was 85.4%; in assay [9], -66.9% (active); in assay [10], 78%.
`CC(=O)c1cc(C(=O)c2ccc(Br)cc2)n2cc(C)cc(C)c12`: the growth is 74.6% in [1]; 94.9% in assay [2]; 89.8% in [3]; 90.5% in assay [4]; 101% in [5]; 87.1% in [6]. The growth was 66.3% in assay [7], 82.6% in assay [8], 86.3% in [9] and 92.4% in assay [10].
For `Cc1ccc(S(=O)(=O)NCCNc2nc(Nc3ccc(N4CCN(C)CC4)cc3)nc3ccsc23)cc1`, the growth is 29.2% in assay [1]; 63.4% in [2]; 67.8% in assay [3]; 104% in assay [4]; 90.8% in assay [5]; 87.9% in assay [6]. In addition, the growth in assay [7] was 95.9%; in assay [8] it was 103%; in assay [9], 97.8%; in assay [10], 103%.
Regarding `CS(=O)(=O)Nc1cc(-c2ccc3ncc(C#N)c(NCc4ccccc4)c3c2)cnc1Cl`, the growth is 8.19% (active) in [1]; 6.89% (active) in assay [2]; -36.7% (active) in assay [3]; 7.25% (active) in assay [4]; 11.1% in assay [5]; -7.11% (active) in [6]. The growth in [7] is -95.3% (active); in assay [8], -28% (active); in assay [9], -32.6% (active); in [10] it was -7.57% (active).
For `Fc1ccc(-c2cc3nc(C(Cl)Cl)nc(-c4ccc(F)cc4)n3n2)cc1`, the growth in assay [1] is 8.52% (active); in assay [2], -6.96% (active); in assay [3], -11.6% (active); in [4], 1.89% (active); in assay [5] it was -39.8% (active); in assay [6], 16.8%. The growth in [7] was 76.5%; in assay [8], 44%; in [9], 55.7%; in [10], -5.14% (active).
